Measurements: PubChem BioAssay AID434936 (National Center for Advancing Translational Sciences (NCATS), 2010)
Records with an inconclusive call do not appear. Activity calls are given as the source filed them. The call rests on the fitted dose curve; in most records, active means well fitted curve in either direction with a large enough effect; inconclusive means small, poorly fitted or top-dose-only effect; inactive means flat fitted curve, though single readings scatter.

The compounds below were run against Neuropeptide S receptor (Homo sapiens) (UniProt Q6W5P4) (assay: Confirmation Concentration-Response Assay for Antagonists of the Neuropeptide S Receptor: Robust Characterization of cAMP Signal Transduction). Details: CHO-NPSR cells, NPS-stimulated cAMP TR-FRET.
Chain of Neuropeptide S receptor (Homo sapiens) (Q6W5P4 whole entry, looked up): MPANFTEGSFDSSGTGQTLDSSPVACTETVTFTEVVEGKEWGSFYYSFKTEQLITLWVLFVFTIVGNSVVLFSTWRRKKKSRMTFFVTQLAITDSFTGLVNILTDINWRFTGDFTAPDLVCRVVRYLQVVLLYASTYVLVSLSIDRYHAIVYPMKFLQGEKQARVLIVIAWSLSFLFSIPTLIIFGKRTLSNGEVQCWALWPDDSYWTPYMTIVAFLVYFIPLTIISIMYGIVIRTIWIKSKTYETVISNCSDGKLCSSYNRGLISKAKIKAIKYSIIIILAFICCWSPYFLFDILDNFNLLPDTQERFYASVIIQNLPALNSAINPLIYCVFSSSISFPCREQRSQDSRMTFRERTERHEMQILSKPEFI
Source text: NIH Chemical Genomics Center [NCGC] NIH Molecular Libraries Probe Production centers Network [MLPCN] MLPCN Grant: X01-DA026210-01 Assay Submitter (PI): Heilig, Markus Alexander NCGC Assay Overview: Neuropeptide S receptor (NPSR), previously known as GPR154, is a recently de-orphanized G protein coupled receptor. Its endogenous ligand is the 20 amino acids peptide Neuropeptide S (NPS). […] NPS and its receptor are found in various tissues. Specifically they are highly expressed in brain areas that have been implicated in modulation of arousal, stress and anxiety. Central administration of NPS in mice produces an unusual profile of activity by inducing wakefulness and arousal, while at the same time suppressing anxiety. Therefore, NPSR may represent a novel drug target for the treatment of sleep and anxiety disorders. To identify NPSR antagonists, we developed a cell-based cAMP assay. NPS can stimulate the production of cAMP in Chinese hamster ovary cells stably expressing NPS receptor. This change in intracellular cAMP level can be detected by a homogeneous LANCE cAMP assay based on the TR-FRET (time resolved fluorescence resonance energy transfer) between a europium-labeled cAMP tracer complex and a cAMP-specific antibody labeled with Alexa Fluor 647. The europium-labeled cAMP tracer complex is formed by the tight interaction between Biotin-cAMP (b-cAMP) and streptavidin labeled with Europium-W8044 chelate (Eu-SA). Light pulse at 320 nm excites the europium of the cAMP tracer and the energy emitted is transferred to the Alexa molecule bound to the cAMP antibody, generating a TR-FRET signal at 665 nm. Residual energy from the europium will produce a light at 620 nm. The native unlabeled cAMP from cell lysates competes with the europium-cAMP tracer for antibody binding and reversely reduces the emission signal of Alexa by interrupting FRET between the two labeled molecules. Both emission signals from the FRET donor (620 nm) and the acceptor (665 nm) can be detected by a plate reader in the TRF mode. Expression of result in fluorescence ratio (665 nm/620 nm) helps to normalize differences due to cell density and reagent dispensing. This assay was successfully optimized to a 1536-well plate format. Select compounds from the primary screen (AID 1461) were chosen for confirmation based on potency, efficacy, SAR, and activity across other assays in PubChem and at NCGC. Other compounds are analogs of active compounds from the primary screen. This particular assay uses a high density of sampling across concentration-response space to establish more confidence estimates of potency.
NCGC Assay Protocol Summary: A Chinese hamster ovary (CHO) cell line stably expressing the NPS receptor (CHO-NPSR) was obtained from Dr. Heilig lab at NIAAA and maintained in F-12 Kaighn's media (Invitrogen, Carlsbad, CA, 21127) supplemented with 10 % FBS, 100 units/ml penicillin, 100 ug/ml streptomycin and 250 ug/ml geneticin at 37C, 5% CO2 in a humidified atmosphere. Before the assay, aliquots of cells were frozen and stored at -135C. The assay was performed in 1536-well format. Data are reported for both the ratio of the two emission wavelengths, and also for the component 'donor' channel, Em2=620. […] IC50 values were determined from concentration-response data modeled with the standard Hill equation. NPS 1536-well assay protocol: (1) Fresh or frozen CHO-NPSR cells were suspended in F-12 Kaighn's media supplemented with 10 % FBS, 100 units/ml penicillin and 100 ug/ml streptomycin. Cells were plated at 4 ul/well (1200 cells) to white, tissue culture treated 1536-well plates, and then cultured at 37C, 5 % CO2 for 16 to 30 hours. (2) Add 23 nl/well of compound in DMSO solution. The final titration for each compound was between 0.6 nM and 46 uM. […]

**Q.** For Cc1c(P(=S)(c2ccccc2)c2ccccc2)[n+]2ccccc2n1CCc1ccccc1, which Potency is on record?
**A.** 2100 nM (active)

**Q.** For Cc1c(P(=S)(c2ccccc2)c2ccccc2)[n+]2ccccc2n1CCCc1ccccc1, which Potency is on record?
**A.** 106 nM (active)

**Q.** Cc1c(P(=S)(c2ccccc2)c2ccccc2)[n+]2ccccc2n1C was tested. Which Potency did it give?
**A.** 1670 nM (active)

**Q.** With Cc1nc2ccccn2c1P(=S)(c1ccccc1)c1ccccc1 as the compound, how does the Potency read?
**A.** 17700 nM (active)

**Q.** Cc1c(P(=S)(c2ccccc2)c2ccccc2)[n+]2ccccc2n1CCCCc1ccccc1 was tested. Which Potency did it give?
**A.** 1.1 nM (active)

**Q.** Which Potency does the source give for Cc1c(P(=S)(c2ccccc2)c2ccccc2)[n+]2ccccc2n1C/C=C/c1ccccc1 here?
**A.** 44.5 nM (active)

**Q.** For Cc1c(P(=S)(c2ccccc2)c2ccccc2)[n+]2ccccc2n1Cc1ccccc1, which Potency is on record?
**A.** 1250 nM (active)

**Q.** Cc1c(P(=S)(c2ccccc2)c2ccccc2)[n+]2ccccc2n1CCCCCc1ccccc1 was tested. Which Potency did it give?
**A.** 705 nM (active)
